Consider twelve molecules from PubChem BioAssay (NCATS).

Inconclusive results are not listed. Activity calls are given as the source filed them. Unless noted, calls follow the shape of the dose curve; as a rule, active = well fitted curve in the direction sought with a large enough effect; inconclusive = small, poorly fitted or top-dose-only effect, or another doubt; inactive = no such curve, though single readings can be large; an effect the other way counts as inactive or inconclusive.

The target of test [1] is Luciferin 4-monooxygenase (Photinus pyralis) (UniProt P08659). Kind of test: Biochemical firefly luciferase enzyme assay for NPC (AID 624030).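 Also: purified P. pyralis luciferase at 10 nM with luciferin and ATP substrate; nearly all actives have a fitted effect of over 70% in size.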 The procedure, abridged:
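Purified P. pyralis luciferase at 10 nM in 50 mM Tris Acetate (final), luminescence read within 5 minutes of enzyme addition to compounds. Activity normalised to PTC124 versus DMSO; concentration-response curves classed by r2, magnitude and activity.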

Test [2] can be described thus: S16 Schwann cell PMP22 intronic element beta-lactamase assay (AID 624044; calls by dose curve; also: nearly all actives have a fitted effect of over 15% in size). The conditions noted are these: S16 rat Schwann cells, PMP22 element beta-lactamase FRET, 24 h; ratio activity, negative = inhibition: at 38.3 µM (top of the series). The procedure, abridged: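 Rat S16 Schwann cells with beta-Lac driven by a PMP22 intronic element, compound-treated 24 h at 37 °C. LiveBLAzer FRET B/G read: 460 nm normalized to potassium clavulanate vs DMSO; 535 nm FRET as viability; concentration-effect curves classified.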

The next test relates to 7G8. Kind of test: qHTS profiling for inhibitors of Plasmodium falciparum proliferation (AID 504749). Also: nearly all actives have a fitted effect of over 60% in size. Also: potency is read from the fitted curve at half-maximal effect. Particulars: P. falciparum in erythrocytes, SYBR Green DNA, 72 h; series mostly up to 28.7 µM. The procedure, abridged: (§1)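 P. falciparum-infected erythrocytes (0.3% parasitemia, 2.5% hematocrit) incubated with compound 72 h at 37 C, 5% CO2. Parasite DNA detected by SYBR Green after lysis, overnight at room temperature; normalised to 0.29 uM artemisinin and DMSO.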
In general terms: In qHTS, concentration-response curves come from the screen itself.

The subject of the next test is ATS95. The test is described as above. Particulars: P. falciparum in erythrocytes, SYBR Green DNA, 72 h; series mostly up to 28.7 µM. The procedure, abridged:
as §1

The next test has as its system CP215. The test is described as above. Particulars: P. falciparum in erythrocytes, SYBR Green DNA, 72 h; series mostly up to 28.7 µM. The method, boiled down: as §1
In the next test the test system is CP247. Described as above. The conditions noted are these: P. falciparum in erythrocytes, SYBR Green DNA, 72 h; series mostly up to 28.7 µM. The method, boiled down:
as §1

The subject of the next test is CP260. The test is described as above. Particulars: P. falciparum in erythrocytes, SYBR Green DNA, 72 h; series mostly up to 28.7 µM. The method, boiled down:
as §1

For the next test, the system named is CP266. The test is described as above. The conditions noted are these: P. falciparum in erythrocytes, SYBR Green DNA, 72 h; series mostly up to 28.7 µM. The procedure, abridged: as §1
The subject of the next test is CP291. The description is as above. The conditions noted are these: P. falciparum in erythrocytes, SYBR Green DNA, 72 h; series mostly up to 28.7 µM. The procedure, abridged: as §1
The test system of the next test is CP297. The description is as above. Particulars: P. falciparum in erythrocytes, SYBR Green DNA, 72 h; series mostly up to 28.7 µM. The procedure, abridged:
as §1

For the next test, the system named is DIV17. The description is as above. The conditions noted are these: P. falciparum in erythrocytes, SYBR Green DNA, 72 h; series mostly up to 28.7 µM. The procedure, abridged: as §1
For another test, the system named is GB4. The description is as above. The conditions noted are these: P. falciparum in erythrocytes, SYBR Green DNA, 72 h; series mostly up to 28.7 µM. The method, boiled down: as §1
In a further test the test system is PC26. The description is as above. The conditions noted are these: P. falciparum in erythrocytes, SYBR Green DNA, 72 h; series mostly up to 28.7 µM. The method, boiled down: as §1
In the next test the test system is PC49. The test is described as above. Particulars: P. falciparum in erythrocytes, SYBR Green DNA, 72 h; series mostly up to 28.7 µM. The procedure, abridged: as §1
Another test deals with TAB109. Described as above. The conditions noted are these: P. falciparum in erythrocytes, SYBR Green DNA, 72 h; series mostly up to 28.7 µM. The method, boiled down: as §1
Another test concerns TAB165. The description is as above. Particulars: P. falciparum in erythrocytes, SYBR Green DNA, 72 h; series mostly up to 28.7 µM. The procedure, abridged:
as §1

Test [3] is described as follows: S16 Schwann cell viability assay (CellTiter-Glo assay) (AID 624031).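 Also: native untransfected S16 rat Schwann cells; cellular ATP luminescence as a viability measure; nearly all actives have a fitted effect of over 70% in size.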 The method, boiled down:
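Cells were seeded at 500-750 per well in phenol red-free DMEM with 10% FBS and left overnight. Compounds or DMSO were pinned in, incubation ran 24 h at 37 °C/5% CO2, then CellTiter-Glo reagent was added and luminescence measured.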
(In general: Cellular ATP, detected with luciferase, serves as a proxy for viable cell number.)

Another test has as its system CP335. The test is described as follows: qHTS profiling for inhibitors of Plasmodium falciparum proliferation (AID 504749). Also: nearly all actives have a fitted effect of over 60% in size. Also: potency is read from the fitted curve at half-maximal effect. Particulars: P. falciparum in erythrocytes, SYBR Green DNA, 72 h; series mostly up to 28.7 µM. The method, boiled down: as §1
For the next test, the system named is P93_24. Described as above. The conditions noted are these: P. falciparum in erythrocytes, SYBR Green DNA, 72 h; series mostly up to 28.7 µM. The procedure, abridged: as §1
A further test has as its system PC15. The description is as above. The conditions noted are these: P. falciparum in erythrocytes, SYBR Green DNA, 72 h; series mostly up to 28.7 µM. The method, boiled down:
as §1

Sequence of Luciferin 4-monooxygenase (Photinus pyralis) (P08659 whole entry, looked up): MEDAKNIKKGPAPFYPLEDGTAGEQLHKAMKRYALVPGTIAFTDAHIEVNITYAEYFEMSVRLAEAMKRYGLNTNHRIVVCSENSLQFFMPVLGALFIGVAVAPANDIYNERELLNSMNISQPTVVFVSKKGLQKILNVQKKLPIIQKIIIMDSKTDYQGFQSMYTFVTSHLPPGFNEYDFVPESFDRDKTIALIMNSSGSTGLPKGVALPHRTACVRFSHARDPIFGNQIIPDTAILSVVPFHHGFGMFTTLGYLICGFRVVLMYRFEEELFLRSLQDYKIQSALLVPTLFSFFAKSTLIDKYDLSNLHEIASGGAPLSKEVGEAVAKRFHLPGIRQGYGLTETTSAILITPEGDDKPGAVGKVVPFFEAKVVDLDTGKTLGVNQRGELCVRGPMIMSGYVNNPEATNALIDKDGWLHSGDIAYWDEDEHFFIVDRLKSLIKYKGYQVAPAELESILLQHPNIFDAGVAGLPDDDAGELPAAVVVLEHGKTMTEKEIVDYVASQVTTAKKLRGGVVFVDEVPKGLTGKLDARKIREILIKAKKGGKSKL

As to `C[C@]12CC[C@@H]3c4ccc(O)cc4CC[C@H]3[C@@H]1CCC2OC(=O)CCC1CCCC1` (some centres undefined), the Potency result (in [1]; in [2]; in the test with ATS95; in the test with CP215; in the test on CP247; with CP260) was “inactive” in each case. For the same molecule, the Potency entry in the test on CP266, in the test with CP291, in the test on CP297, in the test on DIV17, in the test with GB4 and with PC26 was “inactive” in each case. For the same molecule, the Potency result with PC49, in the test on TAB109 and in the test on TAB165 was “inactive” throughout. In the test on 7G8, the Potency was 10 µM (active).

Consider `CCN(CC)C(=O)[C@@]1(c2ccccc2)C[C@@H]1CN`, for which the Potency entry (in test [1]; in test [3]; in [2]; with ATS95; with CP215; in the test on CP247) was “inactive” in each case. Further, the Potency entry with CP260, in the test on CP266, with CP291, in the test on CP297, in the test with CP335 and with GB4 was “inactive” each time. Moreover, the Potency result in the test with P93_24, in the test on PC15, in the test with PC49 and with TAB165 was “inactive” throughout.

Consider `CC(=O)O[C@]1(C(C)=O)CCC2C3CCC4=CC(=O)CCC4(C)C3(F)C(O)CC21C` (some centres undefined), for which the Potency entry (in test [1]; in test [3]; in test [2]; in the test with ATS95; in the test with CP215; in the test with CP247) was “inactive” throughout. For the same molecule, the Potency entry with CP260, in the test with CP266, in the test on CP291, with CP297, in the test on CP335 and in the test on DIV17 was “inactive” each time. The Potency result in the test with GB4, with P93_24, with PC15, with PC26, with PC49 and in the test with TAB109 was “inactive” throughout. Moreover, the Potency entry in the test with TAB165 is “inactive”.

Turning to `C=C(CC[C@@H](C)[C@H]1CCC2[C@]1(C)CC[C@]13C[C@@]14CCC(OC(=O)/C=C/c1ccc(O)c(OC)c1)C(C)(C)[C@@H]4CC[C@@]23C)C(C)C` (some centres undefined), the Potency result (in [1]; in [3]; in the test with ATS95; with CP215; in the test on CP247; in the test with CP260) was “inactive” throughout. Further, the Potency entry with CP266, in the test with CP291, in the test with CP297, with CP335, with DIV17 and in the test on GB4 was “inactive” in each case. For the same molecule, the Potency entry in the test with P93_24, with PC15, in the test on PC26, with PC49, in the test on TAB109 and in the test on TAB165 was “inactive” throughout.

In the case of `C[N+]12CCCC[C@@H]1CCC(=C(c1cccs1)c1cccs1)C2` (some centres undefined), the Potency result in [1], in test [3] and in test [2] was “inactive” throughout. Further, the Potency in the test on 7G8 is 7.94 µM (active); in the test on CP215, 15.1 µM (active); in the test with CP247, 10 µM (active); in the test with CP260 it was 11.2 µM (active); in the test on CP291 it was 15.1 µM (active); in the test with CP335, 12 µM (active). Also, the Potency with DIV17 is 10.7 µM (active); in the test on GB4, 7.57 µM (active); in the test with P93_24, 7.94 µM (active); with PC26, 15.1 µM (active); in the test with PC49, 10 µM (active); in the test with TAB109 it was 2.51 µM (active). In the test on TAB165, the Potency is 12.6 µM (active).

As for `Cc1c(C)c2c(c(C)c1O)CCC(C)(CCCC(C)CCCC(C)CCCC(C)C)O2` (centres undefined), the Potency entry (in test [1]; in test [3]; in test [2]; with ATS95; in the test with CP215; with CP247) was “inactive” in each case. The Potency entry in the test on CP260, in the test with CP266, in the test with CP291, in the test with CP335, in the test on DIV17 and in the test on GB4 was “inactive” throughout. The Potency result with P93_24, in the test with PC15, in the test on PC26, in the test on PC49, in the test with TAB109 and in the test on TAB165 was “inactive” each time.

On to `Nc1nc2[nH]cc(CCc3ccc(C(=O)NC(CCC(=O)O)C(=O)O)cc3)c2c(=O)[nH]1` (centres undefined), for which the Potency result in test [1] and in [3] was “inactive” throughout. Also, the Potency with 7G8 is 3.98 µM (active); with CP215, 0.601 µM (active); in the test with CP247, 0.199 µM (active); in the test on CP260 it was 0.126 µM (active); in the test on CP297, 0.239 µM (active); with CP335, 0.135 µM (active). The Potency in the test on GB4 is 0.0849 µM (active); in the test on PC49, 0.562 µM (active); with TAB109, 11.2 µM (active); in the test on TAB165, 7.94 µM (active).

As to `C#C[C@]1(O)CC[C@H]2[C@H]3[C@H](CC[C@@]21C)C1=C(CC(=O)CC1)C[C@@H]3C`, the Potency entry (in test [1]; in the test with ATS95; in the test with CP215; with CP260; in the test with CP266; in the test on CP291) was “inactive” in each case. The Potency entry with CP297, in the test with CP335, in the test on GB4, in the test with P93_24, in the test with PC15 and in the test on PC26 was “inactive” throughout. For the same molecule, the Potency entry in the test with PC49, with TAB109 and with TAB165 was “inactive” throughout.

For `N#C/C(=C1/SCC(c2ccccc2Cl)S1)n1ccnc1` (centres undefined), the Potency result (in test [1]; in [3]; in test [2]; with CP247; in the test on CP260; with CP291) was “inactive” throughout. Also, the Potency result with CP335, with DIV17, in the test with PC15, in the test on PC49 and in the test with TAB109 was “inactive” in each case. For the same molecule, the Potency in the test with 7G8 was 10 µM (active); with TAB165 it was 12.6 µM (active).

On to `CC(C)C(=O)OCC(=O)[C@@]12OC(C3CCCCC3)O[C@@H]1CC1C3CCC4=CC(=O)C=C[C@]4(C)C3[C@@H](O)C[C@@]12C` (some centres undefined), for which the Potency result in test [1] and in test [2] was “inactive” each time. Further, the Potency in the test on 7G8 is 0.447 µM (active); in the test with ATS95, 0.708 µM (active); in the test with CP247, 1 µM (active); with CP260, 0.708 µM (active); in the test with CP266, 1.35 µM (active); in the test on CP335, 0.601 µM (active). Further, the Potency in the test on DIV17 is 1.35 µM (active); with GB4 it was 1.07 µM (active); with P93_24, 0.891 µM (active); in the test with PC15, 1.58 µM (active); in the test on PC49, 1.12 µM (active); in the test on TAB109 it was 0.708 µM (active). The Potency in the test on TAB165 is 0.891 µM (active).

In the case of `COC(=O)C1C2CC3c4[nH]c5cc(OC)ccc5c4CCN3CC2CC(OC)C1OC` (centres undefined), the Potency entry (in test [1]; in test [2]; in the test on ATS95; with CP215; in the test with CP247; with CP260) was “inactive” throughout. Also, the Potency entry in the test on CP266, in the test with CP291, in the test on CP297, with CP335, with GB4 and in the test with P93_24 was “inactive” each time. Moreover, the Potency result in the test on PC15, in the test on PC26, in the test with PC49, in the test with TAB109 and with TAB165 was “inactive” each time.

For `C=C1C(n2cnc3c(=O)[nH]c(N)nc32)C[C@H](O)[C@H]1CO` (some centres undefined), the Potency result (in test [1]; in test [3]; in test [2]; with CP215; in the test with CP247; in the test on CP266) was “inactive” throughout. Also, the Potency entry in the test with CP297 and with TAB165 was “inactive” each time. In addition, the Potency in the test on 7G8 is 12.6 µM (active).
